{
  "source": "paper PMC7862700",
  "about": "“An all-to-all approach to the identification of sequence-specific readers for epigenetic DNA modifications on cytosine”",
  "assay_in_all_cases": "DAPPL (digital affinity profiling via proximity ligation, sequencing); 10 mM Tris-HCl pH 7.5, 50 mM NaCl, 1 mM DTT, 4% glycerol, room temperature, 30 min; GST-TFs on glutathione beads, 16-mer random dsDNA library, 0.1% formaldehyde crosslink after washing; high values mean tight binding",
  "details_in_all_cases": "protein: recombinant; tags: N-terminal GST; dsDNA, one strand shown",
  "key": {"[1]": {"target": "T1, ELK1 (Homo sapiens, UniProt P19419 1-428)", "T1 sequence": "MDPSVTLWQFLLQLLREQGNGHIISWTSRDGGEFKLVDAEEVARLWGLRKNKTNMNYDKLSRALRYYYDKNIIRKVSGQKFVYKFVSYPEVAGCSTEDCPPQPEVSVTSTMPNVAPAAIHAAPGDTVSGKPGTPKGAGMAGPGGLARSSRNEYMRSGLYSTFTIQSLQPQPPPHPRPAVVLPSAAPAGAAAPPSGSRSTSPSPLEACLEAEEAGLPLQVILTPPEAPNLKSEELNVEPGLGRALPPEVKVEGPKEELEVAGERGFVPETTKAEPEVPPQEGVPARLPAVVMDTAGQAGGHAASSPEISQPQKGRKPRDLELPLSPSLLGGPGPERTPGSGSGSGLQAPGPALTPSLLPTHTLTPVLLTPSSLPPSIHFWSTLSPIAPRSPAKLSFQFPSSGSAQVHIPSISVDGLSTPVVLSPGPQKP", "outline": "(§1)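 Beads coated with glutathione captured GST-fused human transcription factors that had been expressed in yeast, and the factors were then given DNA barcodes and pooled with a tag-only sample. The pools were incubated with 200 nmole of a random double-stranded 16-mer DNA library in Tris/NaCl/DTT/glycerol buffer for 30 min at room temperature, washed, crosslinked with 0.1% formaldehyde and proximity-ligated with BsaI/T4 ligase at 37 °C for 1 h. PCR amplification and Illumina NextSeq500 sequencing came last. Binding signal is each hexamer's read frequency for a factor divided by its frequency for the tag-only sample.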"}, "[2]": {"target": "ETV5 (Homo sapiens, UniProt P41161 1-510)", "sequence (P41161 whole entry)": "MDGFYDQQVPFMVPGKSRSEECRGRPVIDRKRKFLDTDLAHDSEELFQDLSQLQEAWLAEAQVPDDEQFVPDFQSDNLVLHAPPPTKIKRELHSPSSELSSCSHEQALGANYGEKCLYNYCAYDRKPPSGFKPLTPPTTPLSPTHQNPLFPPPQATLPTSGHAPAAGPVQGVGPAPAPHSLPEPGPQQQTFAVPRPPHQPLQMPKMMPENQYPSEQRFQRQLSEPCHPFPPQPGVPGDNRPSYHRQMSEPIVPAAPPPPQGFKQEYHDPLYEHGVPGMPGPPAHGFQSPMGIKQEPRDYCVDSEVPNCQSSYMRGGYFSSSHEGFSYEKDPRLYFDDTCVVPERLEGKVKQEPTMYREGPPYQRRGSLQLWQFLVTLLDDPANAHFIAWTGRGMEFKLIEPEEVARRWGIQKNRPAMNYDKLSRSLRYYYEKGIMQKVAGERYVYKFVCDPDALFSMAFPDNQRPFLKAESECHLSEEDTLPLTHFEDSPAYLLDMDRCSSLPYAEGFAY", "outline": "as §1"}, "[3]": {"target": "T2, SPDEF (Homo sapiens, UniProt O95238 1-335)", "T2 sequence": "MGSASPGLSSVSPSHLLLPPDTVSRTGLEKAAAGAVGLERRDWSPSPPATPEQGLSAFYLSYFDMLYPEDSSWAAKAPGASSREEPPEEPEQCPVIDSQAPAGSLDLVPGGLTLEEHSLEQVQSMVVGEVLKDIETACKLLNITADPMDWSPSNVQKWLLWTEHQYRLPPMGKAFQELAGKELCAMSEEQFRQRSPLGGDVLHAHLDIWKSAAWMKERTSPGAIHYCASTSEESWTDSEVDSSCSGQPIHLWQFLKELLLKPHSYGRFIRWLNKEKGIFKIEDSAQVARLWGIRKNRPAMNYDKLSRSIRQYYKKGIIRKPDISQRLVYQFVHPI", "outline": "as §1"}, "[4]": {"target": "T3, ETV7 (Homo sapiens, UniProt Q9Y603 1-341)", "T3 sequence": "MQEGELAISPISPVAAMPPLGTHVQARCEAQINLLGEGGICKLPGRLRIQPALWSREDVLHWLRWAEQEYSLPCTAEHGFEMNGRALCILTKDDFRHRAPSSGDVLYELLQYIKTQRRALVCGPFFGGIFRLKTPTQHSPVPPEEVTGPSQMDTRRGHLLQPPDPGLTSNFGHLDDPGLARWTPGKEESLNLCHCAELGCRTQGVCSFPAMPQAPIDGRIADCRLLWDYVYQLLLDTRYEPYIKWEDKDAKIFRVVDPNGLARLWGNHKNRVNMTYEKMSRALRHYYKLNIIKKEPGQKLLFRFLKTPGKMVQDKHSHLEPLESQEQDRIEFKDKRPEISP", "outline": "as §1"}, "[5]": {"target": "T4, ETV3 (Homo sapiens, UniProt P41162-2 1-143)", "T4 sequence": "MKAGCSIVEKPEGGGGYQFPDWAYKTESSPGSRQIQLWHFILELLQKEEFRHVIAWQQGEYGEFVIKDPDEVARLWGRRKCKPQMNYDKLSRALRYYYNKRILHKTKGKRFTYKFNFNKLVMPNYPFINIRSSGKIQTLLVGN", "outline": "as §1"}},
  "data": [
    {"sequence": "GCCCGG", "values": [
      {"measurement": "binding signal", "setting": "[1]", "result": "1.03 fold enrichment (6-mer frequency, TF over GST control)"},
      {"measurement": "binding signal", "setting": "[2]", "result": "1.01 fold enrichment (6-mer frequency, TF over GST control)"},
      {"measurement": "binding signal", "setting": "[3]", "result": "1.06 fold enrichment (6-mer frequency, TF over GST control)"},
      {"measurement": "binding signal", "setting": "[4]", "result": "1.01 fold enrichment (6-mer frequency, TF over GST control)"},
      {"measurement": "binding signal", "setting": "[5]", "result": "1.07 fold enrichment (6-mer frequency, TF over GST control)"}
    ]}
  ]
}
